This is a sample that favours compounds with a hit; in the whole collection about 1.6% have one here.
NSD2 HMT inh: NSD2 histone methyltransferase inhibitors, primary screen, biochemical, AlphaScreen, single concentration, set 2; Histone-lysine N-methyltransferase NSD2 (Homo sapiens), O96028; NSD2 peptide methylation, 120 min; inhibition, % at 12.5 µM; 0.54% of 310,000 active; in the data active = inhibition above about 50%
NPR1 activator: GC-A stimulated cGMP production enhancers – HEK293 GC-A cells, cGMP TR-FRET, EC30 ANP, primary screen. 0% at EC30 ANP, 100% saturating ANP. AID 1671463, 2021. 0.14% of 370,000 active. activation, % at 10 µM. Atrial natriuretic peptide receptor 1 (Homo sapiens), P16066; in the data active = activation above about 40%
Rce1 inhib: yeast Rce1p protease inhibitors, primary screen, biochemical, fluorescence, cell-free homogeneous | CAAX prenyl protease 2 (Saccharomyces cerevisiae (strain ATCC 204508 / S288c)), Q03530 | yeast membranes, quenched prenylated peptide cleavage fluorescence | calls only | 0.27% of 290,000 active;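 active = fall in fluorescence gain of 50% or more versus controls, with final raw signal at or below 3038400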;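 note: plate controls were neutral control wells for no effect and wells lacking membranes for full effect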
Target sequence (Q03530 whole entry, looked up): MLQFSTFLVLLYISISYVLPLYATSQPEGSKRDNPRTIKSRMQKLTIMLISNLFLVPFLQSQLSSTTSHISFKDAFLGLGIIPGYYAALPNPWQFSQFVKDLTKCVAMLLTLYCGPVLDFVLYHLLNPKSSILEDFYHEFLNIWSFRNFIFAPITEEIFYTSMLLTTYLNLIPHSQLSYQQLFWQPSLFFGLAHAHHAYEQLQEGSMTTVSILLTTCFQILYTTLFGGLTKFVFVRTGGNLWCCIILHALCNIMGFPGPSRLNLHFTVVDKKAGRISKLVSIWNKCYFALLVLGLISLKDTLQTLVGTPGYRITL
Efflux pump inh: inhibitors of Candida efflux pumps in yeast, primary screen, S. cerevisiae, Nile Red, multiplex; inhibition, % at 10 µM; 0.44% of 330,000 active; S. cerevisiae Candida pump triplex;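 active = plate passing quality check with inhibition over a set limit, or well fluorescence over plate mean plus 4 SD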;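 note: Nile Red retained in pooled yeast measured as flow cytometry median fluorescence; 0% = buffer negative control and 100% = Enniatin B positive control; higher means more Nile Red kept so more efflux inhibition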
V-ATPase pH: regulators of yeast V-ATPase proton pumping, primary screen, pHLuorin cytosolic pH fluorescence; S. cerevisiae; response, % at 10 µM; 0.37% of 350,000 active; AID 504577, 2011; in the data active = response mostly above about 7.3%, no sharp cut-off; inactive = mostly below about 5.4%; note: actives read high
GC-B act: human GC-B receptor activators, primary screen, HEK293 GC-B cells, cGMP TR-FRET, EC30 CNP; activation, % at 10 µM; 0% at EC30 CNP, 100% saturating CNP; 0.11% of 370,000 active;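 active = activation at 10 µM reaching about 35% in either raw or pattern-adjusted values, limit read from the data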
Cmpd fluor yeast: flagged as fluorescent in efflux inhibitor counter-screen | shares compounds with Efflux pump inh | S. cerevisiae AD/pABC3, compound fluorescence, flow cytometry | fluorescence ratio to DMSO, % at 10 µM | 4% of 1,700 active | AID 588517;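 active = fluorescence ratio to DMSO above its plate's cutoff, the plate mean ratio plus 5 SD, cut at about 210% in these data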;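 note: unstained yeast with no Nile Red so the signal is compound autofluorescence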
Mdr1 pump inh: inhibitors of Candida albicans Mdr1 efflux, confirmation, flow cytometry, singleplex, Cherry Pick1 set. shares compounds with Efflux pump inh. S. cerevisiae AD/CaMDR1, Nile Red efflux. inhibition, % at 10 µM. 1% of 1,700 active; in the data active = inhibition above about 26%;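 note: 0% = DMSO vehicle and 100% = reference inhibitor; higher means more Nile Red retained so more efflux inhibition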
CaCdr2 efflux inh: inhibitors of Candida albicans Cdr2 efflux pump, confirmation, S. cerevisiae AD/CaCDR2, flow cytometry, cherry pick 1, singleplex. shares compounds with Efflux pump inh. Nile Red retention. Nile Red retention ratio vs DMSO, % at 10 µM. 4% of 1,700 active. AID 588520, 2011; in the data active = Nile Red retention ratio vs DMSO above about 190%;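 note: higher ratio means more blocking of Cdr2 efflux of the dye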
CaCdr1 efflux inh: inhibitors of Candida albicans Cdr1 efflux pump, confirmation, S. cerevisiae AD/CaCDR1, flow cytometry, cherry pick 1, singleplex; 1% of 1,700 active; Nile Red efflux; AID 588522, 2011; inhibition, % at 10 µM; shares compounds with Efflux pump inh;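 active = inhibition above the screen-wide mean plus twice its standard deviation, cut at about 32% in these data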
Active calls of the source: *; i = inactive; x = not tested or not shown; + = active, no number.

SMILES	NSD2 HMT inh	NPR1 activator	Rce1 inhib	Efflux pump inh	V-ATPase pH	GC-B act	Cmpd fluor yeast	Mdr1 pump inh	CaCdr2 efflux inh	CaCdr1 efflux inh
CCC[C@H]1[C@@H](OC(=O)Oc2ccc([N+](=O)[O-])cc2)CC[C@@]23CCCN2C(=O)CCC[C@@H]13	x	-7	x	x	x	-14	x	x	x	x
COc1cccc(N2CCN(CC(=O)NCc3ccc(Cl)cc3)CC2)c1	7	0	x	x	x	2	x	x	x	x
COc1ccc2[nH]cc(C(=O)CN3CCC(C)CC3)c2c1	0	-4	i	8.2*	7	0	105	0	112	0
CCN(Cc1ccccc1)C(=O)C1C2C=CC3(CN(Cc4ccccc4)C(=O)C13)O2 (stereo not given)	-4	1	x	x	x	2	x	x	x	x
Cc1c(NC(C)c2ccccc2O)c(=O)n(-c2ccccc2)n1C (stereo not given)	12	0	i	8.2*	2	-1	106	0	89	0
Cc1nc2[nH]c(=S)[nH]c(=O)c2nc1C	4	4	x	x	1	-1	x	x	x	x
CC/C(O)=C(\C#N)c1nnc2n1CCCCC2	-6	3	i	6.7*	2	0	106	0	95	0
Cc1ocnc1C(=O)Nc1ccc(Cl)cc1	5	3	i	9.8*	3	0	101	0	106	0
Cc1ccccc1NC(=O)c1cccc2c1-c1ccccc1C2=O	0	-4	x	x	x	-4	x	x	x	x
Cc1ccc(S(=O)(=O)c2cc3c(=O)n4ccccc4nc3n(CCc3ccccc3)c2=N)cc1	7	11	i	0.4*	-2	-1	108	0	116	0
COc1ccc(S[C@]2(C(=O)N3CCN(C(C)=O)CC3)CC(=O)N(C(=O)c3ccccc3)[C@@H]2c2ccc(OC)cc2)cc1	x	-11	x	x	x	-13	x	x	x	x
COc1ccc(CCN(Cc2cccs2)S(=O)(=O)c2ccc(C)c(C)c2)cc1OC	5	1	x	x	x	1	x	x	x	x
CCCCNC(=S)N(C)/N=C/c1ccc(OCC(=O)Nc2c(C)cc(C)cc2C)c(OC)c1	2	6	i	0	1	15	x	x	x	x
N#C/C(=C/c1ccco1)c1nc2ccccc2s1	30	-4	i	0	4	-3	99	0	106	0
COc1cc2c(C#N)c(N3CCCCC3)nc(N)c2c(N)n1	-12	8	+	0	-4	2	x	x	x	x
Cc1nc2ccc(NC(=O)Cc3ccc4c(c3)OCCO4)cc2s1	1	2	i	8.2*	-1	3	119	0	108	0
CC(C)NC(=O)C(=O)NNC(=O)C12CC3CC(CC(C3)C1)C2	x	1	i	2.1*	-4	2	111	0	116	0
CC(COc1cccc(F)c1)CN1CCC(C(O)(c2ccccc2)c2ccccc2)CC1 (stereo not given)	x	-12	x	x	x	-4	x	x	x	x
O=C(NC(Cc1ccccc1)C(=O)O)c1ccc(S(=O)(=O)N2CCCCC2)cc1 (stereo not given)	-2	3	i	6.7*	-3	-1	114	0	103	0
Cc1c(C(=O)O)oc2ccc(S(=O)(=O)NC3CCCCCCC3)cc12	2	-2	i	1.0*	-6	5	100	0	96	0
CCN1CCN(CC(O)COc2ccc(C)c(C)c2)CC1 (stereo not given)	9	-2	i	0	7	2	x	x	x	x
CCN1Cc2nnn(Cc3ccc(C)cc3)c2-c2ccccc2S1(=O)=O	x	2	x	x	x	8	x	x	x	x
CCn1ncc(Br)c1C(=O)Nc1ccc(F)c([N+](=O)[O-])c1	0	28	i	-1	2	35*	x	x	x	x
Cc1ccc(/C=c2\sc3nc(-c4ccccc4Br)nn3c2=O)o1	13	-11	i	0	0	1	99	0	109	0
COC/C=C/C1=CC2=CC(=O)C(C)(OC(=O)c3cnc4ccccc4n3)C(=O)C2=CN1Cc1ccc(OC)cc1 (stereo not given)	x	6	i	0.6*	-9	-6	121	1	114	0
SMILES	NSD2 HMT inh	NPR1 activator	Rce1 inhib	Efflux pump inh	V-ATPase pH	GC-B act	Cmpd fluor yeast	Mdr1 pump inh	CaCdr2 efflux inh	CaCdr1 efflux inh
COc1cccc(C2C3=C(CC(C)(C)CC3=O)Nc3n[nH]c(C)c32)c1 (stereo not given)	-3	-3	i	0	2	1	x	x	x	x
CCc1ccc(NC(=O)C(NS(=O)(=O)c2ccc3c(c2)CCN3C(C)=O)C(C)C)cc1 (stereo not given)	-5	1	i	1.6*	-3	2	105	0	89	0
O=C(c1ccccc1)N1N=C(c2cccs2)CC1c1ccccc1O (stereo not given)	0	-22	i	0	3	-17	x	x	x	x
O=C(NCCc1nc2ccccc2n1C/C=C/c1ccccc1)C1CCCCC1	-3	-21	x	x	x	-26	x	x	x	x
COc1ccc2c(c1)NC(=O)[C@@]2(CCN1C(=O)c2ccccc2C1=O)c1[nH]c2ccccc2c1CCN1C(=O)c2ccccc2C1=O	x	-7	x	x	x	-3	x	x	x	x
O=C(COc1ccccc1)Nc1nnc(COc2ccccc2)s1	0	-1	i	0	-6	0	74	0	89	0
COC(=O)c1cc(-c2cccc(C#N)c2)c(=O)n2c1CCC2	x	-4	x	x	x	-1	x	x	x	x
COc1ccc(NC(=S)Nc2ccc(OCc3ccccc3)cc2)c(OC)c1	-1	2	i	0	-3	4	x	x	x	x
CC(=O)Nc1cccc(NC(=O)c2cc(-c3cccnc3)nc3ccc(Cl)cc23)c1	-1	17	i	1.4*	-3	4	91	0	112	0

Screening data as filed in PubChem.
